Inconclusive results are not listed. The source made the active and inactive calls. Calls follow the shape of the dose curve; as a rule, active = well fitted inhibition curve with a large enough effect; inconclusive = small, poorly fitted or top-dose-only effect; inactive = flat fitted curve, though single readings scatter. Peptide text beside a SMILES is read from it.
Tests used:
Assay in all cases: qHTS profiling for inhibitors of Plasmodium falciparum proliferation (AID 504749); also: nearly all actives have a fitted effect of over 60% in size
Details in all cases: P. falciparum in erythrocytes, SYBR Green DNA, 72 h; series mostly up to 28.7 µM
PAD = system: PAD
Method in brief: (§1)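 In a 72 h erythrocytic culture (37 C, humidified, 5% CO2) at 2.5% hematocrit and 0.3% starting parasitemia, compounds were tested; SYBR Green I in detergent lysis buffer stained parasite DNA overnight.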

PC15 = system: PC15
Method in brief: as §1

PC26 = system: PC26
Method in brief: as §1

PC49 = system: PC49
Method in brief: as §1

SC27B = system: SC27B
Method in brief: as §1

TAB109 = system: TAB109
Method in brief: as §1

TAB113 = system: TAB113
Method in brief: as §1

TAB165 = system: TAB165
Method in brief: as §1

W2 = system: W2
Method in brief: as §1

Measured: Potency
Potency is read from the fitted curve at half-maximal effect.

Cc1ccccc1OCC(O)CNCCOc1ccc(C(N)=O)cc1 (stereo not given)
inactive: PAD | PC15 | PC26 | PC49 | SC27B | TAB109 | TAB113 | TAB165 | W2

O=S(=O)(O)c1ccc2c(N=Nc3ccc(S(=O)(=O)O)c4ccccc34)c(O)c(S(=O)(=O)O)cc2c1
inactive: PAD | PC15 | PC26 | PC49 | SC27B | TAB109 | TAB113 | TAB165 | W2

Cc1c(C)c2c(c(C)c1O)CC[C@@](C)(CCC[C@H](C)CCC[C@H](C)CCCC(C)C)O2
inactive: PAD | PC15 | PC26 | PC49 | SC27B | TAB109 | TAB113 | TAB165 | W2

CC1=C(/C=C/C(C)=C/C=C/C(C)=C/C=C/C=C(C)/C=C/C=C(C)/C=C/C2=C(C)C(=O)CCC2(C)C)C(C)(C)CCC1=O
inactive: PAD | PC15 | PC26 | PC49 | SC27B | TAB109 | TAB113 | TAB165 | W2

Nc1c(N=Nc2ccc(-c3ccc(N=Nc4cc(S(=O)(=O)O)c5ccccc5c4N)cc3)cc2)cc(S(=O)(=O)O)c2ccccc12
inactive: PAD | PC15 | PC26 | PC49 | SC27B | TAB109 | TAB113 | TAB165 | W2

CC(=O)N[C@@H](CC(=O)O)C(=O)N[C@@H](CCC(=O)O)C(=O)O (Ac-Asp-Glu-OH)
inactive: PAD | PC15 | PC26 | PC49 | SC27B | TAB109 | TAB113 | TAB165 | W2

Cc1cc(C(=O)NNCc2ccccc2)no1
inactive: PAD | PC15 | PC26 | PC49 | SC27B | TAB109 | TAB113 | TAB165 | W2

O=C(O)CN(CCN(CC(=O)O)CC(=O)O)CC(=O)O
inactive: PAD | PC15 | PC26 | PC49 | SC27B | TAB109 | TAB113 | TAB165 | W2

CO[C@H](C(=O)[C@@H](O)[C@@H](C)O)C1Cc2cc3cc(O[C@H]4C[C@@H](O[C@H]5C[C@@H](O)[C@H](O)[C@@H](C)O5)[C@@H](O)[C@@H](C)O4)c(C)c(O)c3c(O)c2C(=O)[C@H]1O[C@H]1C[C@@H](O[C@H]2C[C@@H](O[C@H]3C[C@](C)(O)[C@H](O)[C@@H](C)O3)[C@H](O)[C@@H](C)O2)[C@H](O)[C@@H](C)O1 (stereo not given in full)
active: PAD 158 nM | PC15 316 nM | PC26 3.01 µM | PC49 708 nM | SC27B 126 nM | TAB109 141 nM | TAB113 89.1 nM | TAB165 126 nM | W2 169 nM

CC(NNC(=O)c1ccccc1)c1ccccc1 (stereo not given)
inactive: PAD | PC15 | PC26 | PC49 | SC27B | TAB109 | TAB113 | TAB165 | W2

C[C@]12CCC(=O)C=C1CC[C@@H]1[C@@H]2[C@@H](O)C[C@@]2(C)[C@H]1CC[C@]2(O)C(=O)COP(=O)(O)O
inactive: PAD | PC15 | PC26 | PC49 | SC27B | TAB109 | TAB113 | TAB165 | W2

C[C@@H]1CCC2[C@@H](C)[C@@H](O)O[C@@H]3O[C@@]4(C)CC[C@@H]1[C@@]23OO4 (stereo not given in full)
active: PAD 1.4 nM | PC15 0.9 nM | PC26 0.0027 µM | PC49 0.3 nM | SC27B 2 nM | TAB109 1 nM | TAB113 1.1 nM | TAB165 0.9 nM | W2 0.5 nM

CC1=CCC(C(C)(C)O)CC1 (stereo not given)
inactive: PAD | PC15 | PC26 | PC49 | SC27B | TAB109 | TAB113 | TAB165 | W2

CCCC(=O)Nc1ncnc2c1ncn2C1OC2COP(=O)(O)OC2C1OC(=O)CCC (stereo not given)
inactive: PAD | PC15 | PC26 | PC49 | SC27B | TAB109 | TAB113 | TAB165 | W2

Cc1cn([C@H]2C[C@H](O)[C@@H](CO)O2)c(=O)[nH]c1=O
inactive: PAD | PC15 | PC26 | PC49 | SC27B | TAB109 | TAB113 | TAB165 | W2

C[C@]12O[C@H](C[C@]1(O)CO)n1c3ccccc3c3c4c(c5c6ccccc6n2c5c31)CNC4=O
active: PAD 251 nM | PC15 447 nM | PC26 0.239 µM | PC49 891 nM | SC27B 316 nM | TAB109 355 nM | TAB113 316 nM | TAB165 251 nM | W2 239 nM

CCCCCCCC(=O)O
inactive: PAD | PC15 | PC26 | PC49 | SC27B | TAB109 | TAB113 | TAB165 | W2

C[C@H]1C[C@H]2[C@@H]3CCC4=CC(=O)C=C[C@]4(C)[C@@]3(F)[C@@H](O)C[C@]2(C)[C@@]1(O)C(=O)CO
inactive: PAD | PC15 | PC26 | PC49 | SC27B | TAB109 | TAB113 | TAB165 | W2

CC[N+](C)(C)Cc1ccccc1Br
inactive: PAD | PC15 | PC26 | PC49 | SC27B | TAB109 | TAB113 | TAB165 | W2

CC(C)=O
inactive: PAD | PC15 | PC26 | PC49 | SC27B | TAB109 | TAB113 | TAB165 | W2

COC(=O)CCC(=O)CN
inactive: PAD | PC15 | PC26 | PC49 | SC27B | TAB109 | TAB113 | TAB165 | W2

COC(F)(F)C(Cl)Cl
inactive: PAD | PC15 | PC26 | PC49 | SC27B | TAB109 | TAB113 | TAB165 | W2

CCC(=O)NCCC1CCc2ccc3c(c21)CCO3 (stereo not given)
inactive: PAD | PC15 | PC26 | PC49 | SC27B | TAB109 | TAB113 | TAB165 | W2

Oc1cc(O)c2c(c1)OC(c1ccc(O)c(O)c1)C(O)C2 (stereo not given)
inactive: PAD | PC15 | PC26 | PC49 | SC27B | TAB109 | TAB113 | TAB165 | W2

Nc1ncnc2c1ncn2[C@@H]1O[C@H](COP(=O)(O)OP(=O)(O)OP(=O)(O)O)[C@@H](O)[C@H]1O
inactive: PAD | PC15 | PC26 | PC49 | SC27B | TAB109 | TAB113 | TAB165 | W2

CC(O)CO (stereo not given)
inactive: PAD | PC15 | PC26 | PC49 | SC27B | TAB109 | TAB113 | TAB165 | W2

CCOC(C)=O
inactive: PAD | PC15 | PC26 | PC49 | SC27B | TAB109 | TAB113 | TAB165 | W2

CCN(CC)Cc1cc(Nc2ccnc3cc(Cl)ccc23)ccc1O
active: PAD 31.6 nM | PC15 178 nM | PC26 0.161 µM | PC49 100 nM | SC27B 70.8 nM | TAB109 50.1 nM | TAB113 79.4 nM | TAB165 44.7 nM | W2 51 nM

CCCC(=O)O[C@]1(C(=O)CCl)[C@H](C)C[C@@H]2[C@H]3CCC4=CC(=O)C=C[C@]4(C)[C@@]3(F)C(=O)C[C@@]21C
active: PAD 4470 nM | PC15 3550 nM | PC26 3.01 µM | PC49 10000 nM | SC27B 2820 nM | TAB109 3160 nM | TAB113 2510 nM | TAB165 2000 nM | W2 1510 nM

CCOc1ccc2c(c1)C(C)=CC(C)(C)N2
inactive: PAD | PC15 | PC26 | PC49 | SC27B | TAB109 | TAB113 | TAB165 | W2

CC1=C(/C=C/C(C)=C/C=C/C(C)=C/C=C/C=C(C)/C=C/C=C(C)/C=C/C2=C(C)CCCC2(C)C)C(C)(C)CCC1
inactive: PAD | PC15 | PC26 | PC49 | SC27B | TAB109 | TAB113 | TAB165 | W2

O=C1C(=O)c2ncccc2-c2cccnc21
active: PAD 794 nM | PC15 891 nM | PC26 1.07 µM | PC49 3550 nM | SC27B 2820 nM | TAB109 1000 nM | TAB113 1780 nM | TAB165 794 nM | W2 1070 nM

C=CCSSSCC=C
inactive: PAD | PC15 | PC26 | PC49 | SC27B | TAB109 | TAB113 | TAB165 | W2

CC1(C)S[C@@H]2[C@H](NC(=O)[C@@H](NC(=O)N3CCNC3=O)c3ccccc3)C(=O)N2[C@H]1C(=O)O
inactive: PAD | PC15 | PC26 | PC49 | SC27B | TAB109 | TAB113 | TAB165 | W2

CCCCC/C=C\C/C=C\CCCCCCCC(=O)O
inactive: PAD | PC15 | PC26 | PC49 | SC27B | TAB109 | TAB113 | TAB165 | W2

— PubChem BioAssay (NCATS)
